The results in this text go back to the OligoGym collection.
Further: reference of the scale not given here.

One assay has as its target DNAJA2. The assay can be described thus: pooled miR-30 sensor sort-seq; sequence = guide strand. As to conditions: shRNA.
As for TTGATAGTACTTCATATGCAAA, the sensor-assay potency score (higher = more potent) is -1.43.

The sequence TATTTCACCACAATCTGACGTC showed a sensor-assay potency score (higher = more potent) of 0.583.

In turn, TCGAGTGCTATCAAATTCCTGA had a sensor-assay potency score (higher = more potent) of 0.237. For the sequence TTCTTCAGCTCGTTCTCGCTGG, the sensor-assay potency score (higher = more potent) is -0.323.

Sequence TTTCTTTAAATTTGTCTCCTGC yielded a sensor-assay potency score (higher = more potent) of 0.759.

Regarding TTCAAGAATCTTGACTTCTTTA, the sensor-assay potency score (higher = more potent) is -0.418. Same read-out and setting: with TACCTCATGTTCTTTCTCCTGT the figure was 0.929; with TATTCCTTGGCTAACTTTCTGT, -0.171. The sequence TAGTTCAGAAAGCTTGTCTGGG came in with a sensor-assay potency score (higher = more potent) of 0.299. AATTATGTTAGGAACTTCCGGT registered a sensor-assay potency score (higher = more potent) of -0.0625. In turn, TTTCATGCCTTTGTCTACGTGG yielded a sensor-assay potency score (higher = more potent) of -0.148.

TAGAGCTTCAACAAGTCCTATT came in with a sensor-assay potency score (higher = more potent) of -0.658.

The target in another assay is DNAJB11. The assay is described as above. As to conditions: shRNA.
For TTCGGAACCGTAAATCTCCAGG, the sensor-assay potency score (higher = more potent) is -0.565.

Consider TTGTGTACAAATCATCTCCTCT, for which the sensor-assay potency score (higher = more potent) was -0.302. TCTTATAGAAATCTCGTCCGGC showed a sensor-assay potency score (higher = more potent) of 0.334. As to TTCTTCACCATAAGTATCGTAC, the sensor-assay potency score (higher = more potent) was -0.183. On to TCTATTTCTACTTCCAGCGTTC, for which the sensor-assay potency score (higher = more potent) was -0.287. As for TATACCTTCTGCACTGACCCTT, the sensor-assay potency score (higher = more potent) was determined as 0.681. The sequence TTCACCATAAGTATCGTACTGT showed a sensor-assay potency score (higher = more potent) of 0.409.

In the case of TATTTCTGTCTTGCTGACGAGG, the sensor-assay potency score (higher = more potent) is -1.05. TTTGTTTCTAACTACTTCCACA displayed a sensor-assay potency score (higher = more potent) of -0.721. TTCGTCGCAGACCACCTCCTGG: the sensor-assay potency score (higher = more potent) is -1.23. TCTTCCATAGCTTCGCTCCTGG yielded a sensor-assay potency score (higher = more potent) of -0.0366. The sequence TTTGTGTACAAATCATCTCCTC had a sensor-assay potency score (higher = more potent) of -0.115.
